Assay results published in PubChem BioAssay (NCI).
Compounds without any hit were thinned out: in the full panel of roughly 79,000, 15% have a hit. No stated cut-off is given here; in the data, active means growth inhibition above about 70%; inactive means the rest.

What was measured:
[1] = NCI Yeast Anticancer Drug Screen. Data for the rad50 strain (AID 155);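 further: 0% = growth of vehicle-only cultures of the same strain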; conditions: S. cerevisiae rad50 strain growth inhibition; at 50.0 µM; active compounds read high
Method in brief: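 Compounds were tested on a yeast strain with an engineered DNA damage repair alteration; the reported value is growth inhibition normalised to vehicle treatment.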

[2] = NCI Yeast Anticancer Drug Screen. Data for the mec2-1 strain (AID 157); conditions: S. cerevisiae mec2-1 strain, at 50.0 µM, active compounds read high
Method in brief: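 Vehicle-treated cultures served as reference for growth inhibition of compound-exposed mec2-1 yeast.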

[3] = NCI Yeast Anticancer Drug Screen. Data for the sgs1 mgt1 strain (AID 161);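 further: 0% = growth of cultures given vehicle only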; conditions: S. cerevisiae sgs1 mgt1 strain, at 50.0 µM, active compounds read high
Method in brief: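 Genetically altered yeast, compound exposure, growth inhibition relative to vehicle.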

[4] = NCI Yeast Anticancer Drug Screen. Data for the cln2 rad14 strain (AID 165);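 further: 0% = growth equal to vehicle treated cultures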; conditions: S. cerevisiae cln2 rad14 strain, at 50.0 µM, active compounds read high
Method in brief: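 Each compound was tested on cln2 rad14 yeast. Inhibition of growth was calculated against vehicle-exposed controls.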

[5] = NCI Yeast Anticancer Drug Screen. Data for the bub3 strain (AID 167); conditions: S. cerevisiae bub3 mutant strain, at 50.0 µM, active compounds read high
Method in brief: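 Growth of a checkpoint-deficient yeast mutant is measured after compound exposure. Values represent inhibition relative to vehicle.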

[6] = NCI Yeast Anticancer Drug Screen. Data for the mlh1 rad18 strain (AID 175); conditions: S. cerevisiae mlh1 rad18 strain growth inhibition; at 50.0 µM; active compounds read high
Method in brief: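 Vehicle-treated cultures served as the reference for growth inhibition in a yeast strain carrying DNA damage repair alterations exposed to each compound.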

Measured: growth inhibition

Cc1nc(N)c2nc(SC(C)C)c(N)nc2n1
inactive: [1] 2.85% | [2] -6.55% | [3] 0.45% | [4] -31.2% | [5] -20.9% | [6] 17.2%

Cc1cccc(C2=N/C(=C\c3ccc4c(c3)OC(O)O4)C(=O)O2)c1 (stereo not given)
inactive: [1] -1.9% | [2] 6.55% | [3] 4.95% | [4] 3.55% | [5] 7.05% | [6] -16.4%

CC(C)CCOCC(O)CNCCN (stereo not given)
inactive: [1] 12.6% | [2] 2.5% | [3] -14.7% | [4] 5.1% | [5] -1% | [6] 12.3%

Cn1nnc(C(=O)O)n1
inactive: [1] -7.75% | [2] -4.35% | [3] -4.7% | [4] -19.8% | [5] -11.4% | [6] -10.8%

O=C(O)CC(C(=O)O)=C1CCCCC1
inactive: [1] 11.8% | [2] 13.4% | [3] 0.5% | [4] 8.15% | [5] 8.75% | [6] -0.3%

S=C1Cc2c(-c3ccccc3)cc(-c3ccc(Cl)cc3)nc2-c2ccccc2N1
inactive: [1] 8.75% | [2] -3.85% | [3] 5.65% | [4] 2.55% | [5] 6.75% | [6] -4.25%

O=C1CN(c2ccc(Cl)cc2)C(=O)CN1/N=C/c1ccc(O)c(O)c1
inactive: [1] -37.1% | [2] -10.8% | [3] 4.4% | [4] -16.9% | [5] -7.65% | [6] -4.95%

O=[N+]([O-])c1ccc(F)c(Cl)c1F
inactive: [1] 15.8% | [2] -6.65% | [3] -2.15% | [4] -20.9% | [5] -12.7% | [6] -3.45%

O=C(O)C(CBr)c1ccccc1 (stereo not given)
inactive: [1] 6.7% | [2] 7.2% | [3] -0.55% | [4] 13.2% | [5] 0.05% | [6] 0.5%

Cc1ccc2c(c1)C1(c3ccccc3)Oc3ccc(C)cc3C(c3ccccc3)(O2)O1
inactive: [1] 12.2% | [2] 5.75% | [3] 10.7% | [4] 25.3% | [5] -4.9% | [6] -7.2%
